Measurements published in PubChem BioAssay AID1159580 (chemical genetic matrix, 2015).
Values joined by “and” are separate entries in the source; they are usually repeats but may differ in a detail not shown here. Equal entries are not always repeated. The campaign covered roughly 5,500 compounds. About 2,000 (36%) were called active. Roughly 18% stayed inconclusive and do not appear here. No stated cut-off is given here; in the data, active means normalized growth mostly below about 0.91 (no sharp cut-off); inconclusive means no clear call, values can overlap the other calls; inactive means mostly above about 0.92. Some of the results follow.

Assay: chemical genetic growth profiling, strain panel (AID 1159580);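 further: tested at 20 µM; growth read once vehicle control cultures reached saturation at 30 °C; 1 = growth at the plate median or of vehicle wells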
Conditions: growth OD

Measured: normalized growth

CN1CCN2c3ccccc3Cc3ccccc3C2C1 (stereo unspecified)
inactive: S. cerevisiae deletion strains, locus YJR075W, strain HOC1, stronger effect = lower value 1 and 0.97 | S. cerevisiae deletion strains, locus YKL009W, strain mrt4, stronger effect = lower value 0.999 | S. cerevisiae deletion strains, locus YKL068W, stronger effect = lower value 0.991 | S. cerevisiae deletion strains, locus YKL085W, strain MDH1 (second series), stronger effect = lower value 0.987 | S. cerevisiae deletion strains, locus YKL085W, strain MDH1, stronger effect = lower value 0.987 | S. cerevisiae deletion strains, locus YKL160W, strain elf1, stronger effect = lower value 0.989 | S. cerevisiae deletion strains, locus YKL190W, strain CNB1, stronger effect = lower value 1.02 | S. cerevisiae deletion strains, locus YKR001C, strain vps1, stronger effect = lower value 0.976 | S. cerevisiae deletion strains, locus YKR026C, strain gcn3, stronger effect = lower value 1 | S. cerevisiae deletion strains, locus YKR091W, strain srl3, stronger effect = lower value 1.01 | S. cerevisiae deletion strains, locus YLL001W, strain dnm1, stronger effect = lower value 0.982 | S. cerevisiae deletion strains, locus YLL026W, stronger effect = lower value 0.997 | S. cerevisiae deletion strains, locus YLL041C, strain sdh2, stronger effect = lower value 1 | S. cerevisiae deletion strains, locus YLR027C, strain aat2, stronger effect = lower value 1 | S. cerevisiae deletion strains, locus YLR039C, strain RIC1, stronger effect = lower value 1.03 | S. cerevisiae deletion strains, locus YLR058C, strain SHM2, stronger effect = lower value 1.01 | S. cerevisiae deletion strains, locus YLR102C, strain apc9, stronger effect = lower value 0.994 | S. cerevisiae deletion strains, locus YLR113W, strain HOG1, stronger effect = lower value 0.996 | S. cerevisiae deletion strains, locus YLR221C, strain rsa3, stronger effect = lower value 0.993 | S. cerevisiae deletion strains, locus YLR258W, strain gsy2, stronger effect = lower value 0.987 | S. cerevisiae deletion strains, locus YLR262C, strain YPT6 (second series), stronger effect = lower value 0.991 | S. cerevisiae deletion strains, locus YLR262C, strain YPT6, stronger effect = lower value 1.05 | S. cerevisiae deletion strains, locus YLR268W, strain sec22, stronger effect = lower value 0.974 | S. cerevisiae deletion strains, locus YLR320W, strain mms22, stronger effect = lower value 0.985 | S. cerevisiae deletion strains, locus YLR330W, strain CHS5, stronger effect = lower value 1.01 | S. cerevisiae deletion strains, locus YLR342W, strain FKS1 (second series), stronger effect = lower value 0.985 | S. cerevisiae deletion strains, locus YLR342W, strain FKS1, stronger effect = lower value 0.999 | S. cerevisiae deletion strains, locus YLR357W, strain rsc2, stronger effect = lower value 1.01 | S. cerevisiae deletion strains, locus YLR370C, strain arc18, stronger effect = lower value 1 | S. cerevisiae deletion strains, locus YLR371W, strain rom2, stronger effect = lower value 1 | S. cerevisiae deletion strains, locus YLR384C, strain iki3, stronger effect = lower value 1 | S. cerevisiae deletion strains, locus YLR418C, strain cdc73, stronger effect = lower value 0.989 | S. cerevisiae deletion strains, locus YML016C, strain PPZ1, stronger effect = lower value 1.01 | S. cerevisiae deletion strains, locus YML032C, strain rad52, stronger effect = lower value 1 | S. cerevisiae deletion strains, locus YML120C, strain ndi1, stronger effect = lower value 1 | S. cerevisiae deletion strains, locus YML124C, strain tub3, stronger effect = lower value 0.994 | S. cerevisiae deletion strains, locus YMR058W, strain fet3, stronger effect = lower value 1.01 | S. cerevisiae deletion strains, locus YMR078C, strain ctf18, stronger effect = lower value 0.987 | S. cerevisiae deletion strains, locus YMR125W, strain sto1, stronger effect = lower value 1 | S. cerevisiae deletion strains, locus YMR129W, stronger effect = lower value 0.981 | S. cerevisiae deletion strains, locus YMR205C, strain PFK2, stronger effect = lower value 0.982 | S. cerevisiae deletion strains, locus YMR223W, strain ubp8, stronger effect = lower value 0.986 | S. cerevisiae deletion strains, locus YMR231W, strain pep5, stronger effect = lower value 1 | S. cerevisiae deletion strains, locus YMR263W, strain SAP30, stronger effect = lower value 1.01 and 0.995 | S. cerevisiae deletion strains, locus YMR307W, strain GAS1, stronger effect = lower value 1.04 | S. cerevisiae deletion strains, locus YNL067W, strain RPL9B, stronger effect = lower value 1.02 | S. cerevisiae deletion strains, locus YNL071W, strain lat1, stronger effect = lower value 0.998 | S. cerevisiae deletion strains, locus YNL128W, strain TEP1, stronger effect = lower value 1.02 | S. cerevisiae deletion strains, locus YNL153C, strain GIM3, stronger effect = lower value 1.02 and 0.974 | S. cerevisiae deletion strains, locus YNL175C, strain NOP13, stronger effect = lower value 1.02 | S. cerevisiae deletion strains, locus YNL183C, strain NPR1, stronger effect = lower value 0.919 | S. cerevisiae deletion strains, locus YNL197C, strain WHI3, stronger effect = lower value 1.02 | S. cerevisiae deletion strains, locus YNL209W, strain ssb2, stronger effect = lower value 0.997 | S. cerevisiae deletion strains, locus YNL224C, strain SQS1, stronger effect = lower value 1.02 | S. cerevisiae deletion strains, locus YNL233W, strain BNI4, stronger effect = lower value 1.02 | S. cerevisiae deletion strains, locus YNL248C, strain rpa49, stronger effect = lower value 0.994 | S. cerevisiae deletion strains, locus YNL250W, strain rad50, stronger effect = lower value 0.985 | S. cerevisiae deletion strains, locus YNL271C, strain bni1, stronger effect = lower value 0.981 | S. cerevisiae deletion strains, locus YNL298W, strain CLA4, stronger effect = lower value 0.99 | S. cerevisiae deletion strains, locus YNL307C, strain MCK1, stronger effect = lower value 0.993 | S. cerevisiae deletion strains, locus YNL322C, strain KRE1 (second series), stronger effect = lower value 0.996 | S. cerevisiae deletion strains, locus YNL322C, strain KRE1, stronger effect = lower value 1.02 | S. cerevisiae deletion strains, locus YNR049C, strain mso1, stronger effect = lower value 1 | S. cerevisiae deletion strains, locus YNR052C, strain pop2, stronger effect = lower value 0.989 | S. cerevisiae deletion strains, locus YOL006C, strain TOP1, stronger effect = lower value 1.02 | S. cerevisiae deletion strains, locus YOL012C, strain htz1 0.782 | S. cerevisiae deletion strains, locus YOL147C, strain pex11, stronger effect = lower value 0.991 | S. cerevisiae deletion strains, locus YOR001W, strain rrp6, stronger effect = lower value 0.99 | S. cerevisiae deletion strains, locus YOR061W, strain CKA2, stronger effect = lower value 1.02 | S. cerevisiae deletion strains, locus YOR069W, strain VPS5, stronger effect = lower value 1.01 | S. cerevisiae deletion strains, locus YOR070C, strain gyp1, stronger effect = lower value 0.999 | S. cerevisiae deletion strains, locus YOR080W, strain dia2, stronger effect = lower value 1.01 | S. cerevisiae deletion strains, locus YOR083W, strain WHI5 (second series), stronger effect = lower value 0.985 | S. cerevisiae deletion strains, locus YOR083W, strain WHI5, stronger effect = lower value 0.983 | S. cerevisiae deletion strains, locus YOR106W, strain vam3, stronger effect = lower value 0.986 | S. cerevisiae deletion strains, locus YOR136W, strain idh2, stronger effect = lower value 0.992 | S. cerevisiae deletion strains, locus YOR144C, strain elg1, stronger effect = lower value 0.99 | S. cerevisiae deletion strains, locus YOR184W, strain ser1, stronger effect = lower value 0.98 | S. cerevisiae deletion strains, locus YOR231W, strain MKK1, stronger effect = lower value 0.973 | S. cerevisiae deletion strains, locus YOR265W, strain rbl2, stronger effect = lower value 1 | S. cerevisiae deletion strains, locus YOR270C, strain vph1, stronger effect = lower value 0.993 | S. cerevisiae deletion strains, locus YOR290C, strain snf2, stronger effect = lower value 0.928 | S. cerevisiae deletion strains, locus YOR316C, strain cot1, stronger effect = lower value 0.989 | S. cerevisiae deletion strains, locus YPL051W, strain arl3, stronger effect = lower value 0.988 | S. cerevisiae deletion strains, locus YPL055C, strain LGE1, stronger effect = lower value 1.04 | S. cerevisiae deletion strains, locus YPL078C, strain atp4, stronger effect = lower value 0.983 | S. cerevisiae deletion strains, locus YPL106C, strain sse1, stronger effect = lower value 0.989 | S. cerevisiae deletion strains, locus YPL240C, strain hsp82, stronger effect = lower value 1.01 | S. cerevisiae deletion strains, locus YPL241C, strain CIN2, stronger effect = lower value 1.01 | S. cerevisiae deletion strains, locus YPL256C, strain CLN2, stronger effect = lower value 0.99 | S. cerevisiae deletion strains, locus YPR119W, strain clb2, stronger effect = lower value 0.988 | S. cerevisiae deletion strains, locus YPR141C, strain kar3, stronger effect = lower value 0.975 | S. cerevisiae deletion strains, locus YPR163C, strain tif3, stronger effect = lower value 0.984 | S. cerevisiae deletion strains, locus YPR167C, strain met16, stronger effect = lower value 0.987 | S. cerevisiae deletion strains, strain wtn01, stronger effect = lower value 0.97 | S. cerevisiae strains, strain wild type, stronger effect = lower value 1.01
